{"source": "PubChem BioAssay (NCI)", "note": "Compounds without any hit were thinned out: in the full panel of roughly 83,000, 20% have a hit.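 Growth was measured after 48 h exposure to one concentration of compound in 96-well plates. Values under 10 count as active.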 Unmarked numbers belong to inactive results. Active and inactive are the calls of the source."}
{"system": "MDA-MB-468 breast", "assay": "NCI-60 one-dose screen, 48 h (100 = growth as untreated, 0 = no growth, -100 = all killed)", "conditions": "10 µM unless noted"}
{"smiles": "Cc1nnc(Nc2ccc(NC(=O)Nc3ccc(Cl)cc3)cc2)c2ccccc12", "growth": "6.44% (active)"}
{"smiles": "CC(CC(CCC(=O)O)(c1ccccc1)c1ccccc1)N(C)C", "note": "(stereo not drawn)", "growth": "98.4%"}
{"smiles": "NC(N)=Nc1ccc(Oc2cccc(NC(N)=Nc3ccc(Cl)c(C(F)(F)F)c3)c2)cn1", "growth": "6.72% (active)"}
{"smiles": "CCC(C)Oc1cc(/C=N/NC(=O)c2cnn3c2NC(c2ccccc2)C3)ccc1OC", "note": "(stereo not drawn)", "growth": "19.1%"}
{"smiles": "C[C@@H](Nc1c(C#N)cnc2ccc(-c3cnc(Cl)c(NS(C)(=O)=O)c3)cc12)c1ccccc1", "growth": "-36% (active)"}
{"smiles": "Nc1c(C(=O)Nc2c(Cl)cccc2Cl)sc2nc3c(cc12)CCCCC3", "growth": "32.1%"}
{"smiles": "OCCn1cc(-c2nc(-c3c[nH]c4ncccc34)cs2)c2ccccc21", "growth": "4.37% (active)"}
{"smiles": "O=C(/C=C/c1cccnc1)/C=C/c1cccnc1", "growth": "-64.1% (active)"}
{"smiles": "CC1CN(CCCOC(=O)Nc2ccc(Cl)cc2)CCN1C(C)(C)C", "note": "(stereo not drawn)", "growth": "104%"}
{"smiles": "COC(=O)c1ccccc1N(C)C", "growth": "107%"}
{"smiles": "COc1ccc(-n2ncn(CCCCCCn3cnn(-c4ccc(OC)cc4)c3=O)c2=O)cc1", "growth": "84.8%"}
{"smiles": "S=C=NP1(N=C=S)=NP(N=C=S)(N=C=S)=NP(N=C=S)(N=C=S)=NP(N=C=S)(N=C=S)=N1", "note": "(stereo not drawn)", "growth": "107%"}
{"smiles": "c1ccc(-c2c(-c3ccccc3)[n+](Cc3ccc4ccccc4c3)c(-c3ccccc3)n2Cc2ccc3ccccc3c2)cc1", "growth": "-76.4% (active)"}
